From PubChem BioAssay (NCATS)
Records with an inconclusive call do not appear. Activity calls are given as the source filed them. Calls come from the whole dose curve; as a rule, active = well fitted curve in the direction sought with a large enough effect; inconclusive = small, poorly fitted or top-dose-only effect, or another doubt; inactive = no such curve, though single readings can be large; an effect the other way counts as inactive or inconclusive.

Key:
[1] = Cellular Toxicity (caspase-3) Mesangial (AID 660); details: mesangial cells, normalized: DMSO 0%, 100 µM tamoxifen 100%; at 91.7 µM (top of the series);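 note: combined caspase 3 and 7 activity read by Caspase-Glo luminescence; cells exposed to compound for 16 h before the caspase read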
Method in brief: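 Seed cells derived from normal human renal glomeruli, incubate 5 h, add compounds across concentrations and incubate 16 h at 37 °C. Caspase 3/7 activation is then quantified by luciferase light, with AC50 derived by Hill modeling.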

[2] = Cellular Toxicity (caspase-3) SK-N-SH (AID 661);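 note: 0% = DMSO basal and 100% = 10 µM staurosporine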
Method in brief: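 Cells were seeded and incubated 5 hr at 37 °C, dosed with compound over a concentration range for 16 hr, then given Caspase-Glo 3/7 reagent for 1 hr at room temperature before luminescence reading.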

[3] = Cellular Toxicity (caspase-3) H-4-II-E (AID 663); details: H-4-II-E rat hepatoma, scaled: DMSO 0%, 100 µM tamoxifen 100%; at 92.2 µM (top of the series);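 note: cells exposed to compound for 16 hr before readout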
Method in brief: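 Caspase 3/7 activation measured in H-4-II-E cells in complete culture medium after 16 hr treatment at 37 °C, using luciferase-coupled substrate readout; AC50 values come from Hill-equation fits of normalized concentration-response data.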

[4] = Cellular Toxicity (caspase-3) Hek293 (AID 664); details: HEK293 caspase-3 activation, DMSO = 0%, 100 µM tamoxifen = 100%; at 92.2 µM (top of the series);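 note: cells exposed to compound for 16 h at 37 °C before readout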
Method in brief: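 qHTS, HEK293 (human embryonic kidney), 16 h cpd exposure in complete medium. Caspase-3/7 activation = luminescence increase; normalized to DMSO/100 uM tamoxifen; Hill-fit AC50.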

[5] = Cellular Toxicity (caspase-3) NIH 3T3 (AID 666);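 note: 0% = DMSO basal and 100% = 100 µM tamoxifen stimulation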
Method in brief: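 Cells were plated at 1000 per well and incubated 5 hr at 37°C, then compound was added for 16 hr. Caspase-Glo 3/7 reagent followed for 20 min at room temperature before luminescence was read.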

[6] = Cellular Toxicity (caspase-3) Renal Proximal Tubule (AID 667); details: Potency: caspase-3 activation;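 note: cells exposed to compound for 16 hours at 37 °C before detection; 0% = DMSO basal and 100% = 10 µM staurosporine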
Method in brief: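 Caspase-Glo 3/7 read-out, rat primary kidney proximal tubule cells. Compound exposure 16 h, 37 °C; detection after 1 h at RT. Activity scaled to DMSO and 10 uM staurosporine.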

[7] = target: Cytochrome P450 3A4 (Homo sapiens) (UniProt P08684); assay: qHTS Assay for Activators of Cytochrome P450 3A4 (AID 885); note: nearly all actives have a fitted effect of over 65% in size
Method in brief: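 Activators are scored by enhanced luminescence from CYP3A4 conversion of luciferin-PPXE (25uM, equal to KM) to luciferin, after 60 min at RT with an NADPH-regenerating system.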

[8] = Cell Viability - LYMP2-001 (AID 921);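 note: cells exposed to compound for 24 h at 37 °C; 0% = DMSO only and full inhibition = tetraoctylammonium bromide control wells; nearly all actives have a fitted effect of over 70% in size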
Method in brief: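 A lymphoblastoid cell line of human origin was treated with library compounds across a concentration series for 24 hours, and viable cell number was estimated from ATP-driven luciferase light output. Hill modeling gave AC50.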

[9] = MultiTox-Fluor Cytotoxicity Assay - LYMP1-001 - Dead Cells (AID 946)
Method in brief: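 Seed 2500 LYMP1-001 cells/well, incubate 5 hr at 37 C; add compound, 16 hr at 37 C; add MultiTox-Fluor reagent, 60 min RT; read dead-cell fluorescence Ex/Em=485/520. Normalize to DMSO and 15 uM tetraoctylammonium bromide.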

[10] = MultiTox-Fluor Cytotoxicity Assay - LYMP1-001 - Live Cells (AID 947);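 note: 0% = DMSO only and full inhibition = tetraoctylammonium bromide control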
[11] = Cell Viability - LYMP1-002 - Assay at 16 hr (AID 948);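 note: 0% = DMSO alone and full effect = 92 µM tetraoctylammonium bromide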
Method in brief: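 In this qHTS, lymphoblastoid LYMP1-002 cells (human) receive compounds for 16 hr at 37 C. Viability is taken from CellTiter-Glo ATP luminescence, and AC50 derives from standard Hill fits.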

[12] = MultiTox-Fluor Cytotoxicity Assay - LYMP1-002 - Live Cells (AID 955); note: % is set by controls: 0 for no effect and ±100 for the full control effect
Method in brief: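 Cells were seeded at 2500 per well and incubated 5 hr. Compounds were then added for 16 hr at 37 C, followed by MultiTox-Fluor reagent for 60 min at room temperature and fluorescence reading of viable-cell protease signal.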

[13] = MultiTox-Fluor Cytotoxicity Assay - LYMP1-002 - Dead Cells (AID 960); note: nearly all actives have a fitted effect of over 60% in size
Method in brief: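 Cells were plated, rested 5 hr, then treated with compound dilution series for 16 hr at 37 C. After adding substrate reagent and 60 min at room temperature, dead-cell protease fluorescence gave concentration-response curves fitted by the Hill equation.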

[14] = MultiTox-Fluor Cytotoxicity Assay - LYMP1-003 - Dead Cells (AID 961); note: nearly all actives have a fitted effect of over 70% in size
Method in brief: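 LYMP1-003 lymphoblastoid, 2500 cells/well, 5 hr settle then 16 hr cpd at 37 C; MultiTox-Fluor reagent 60 min RT; Ex/Em 485/520 dead-cell signal; norm. DMSO = 0%, 15 uM tetraoctylammonium bromide = 100%; Hill AC50.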

[15] = MultiTox-Fluor Cytotoxicity Assay - LYMP1-003 - Live Cells (AID 962);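 note: cells exposed to compound for 16 hours at 37 °C; 0% = DMSO only and full loss = 92 µM tetraoctylammonium bromide; cytotoxic hits lower the live-cell protease signal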
Method in brief: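 Acute cytotoxicity is scored as a drop in live-cell protease activity in human lymphoblastoid LYMP1-003 cells after 16 hr compound exposure at 37 C. AC50 values come from Hill-equation modelling of concentration-response data.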

[16] = Cell Viability - LYMP1-003 - Assay at 24 hr (AID 963);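 note: plate controls were DMSO only for no effect and tetraoctylammonium bromide positive control for full effect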
Method in brief: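 Cytotoxicity is scored as a concentration-dependent fall in ATP-linked luciferase signal in human lymphoblastoid LYMP1-003 cells treated 24 hr at 37 C in complete culture medium.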

[17] = Cell Viability - LYMP1-003 - Assay at 40 hr (AID 964); note: % is set by controls: 0 for no effect and ±100 for the full control effect; nearly all actives have a fitted effect of over 60% in size
Method in brief: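 Luminescent ATP signal (CellTiter-Glo) served as the viability read-out after 40 hr compound treatment of human lymphoblastoid LYMP1-003 cells at 37 C. Decreases in ATP were fitted with the Hill equation to give AC50.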

[18] = Cell Viability - LYMP2-003 (AID 965);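 note: cells exposed to compounds for 24 h before reading; 0% = DMSO only and full effect = 92 µM tetraoctylammonium bromide; nearly all actives have a fitted effect of over 50% in size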
Method in brief: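 qHTS, human lymphoblastoid line, 2500 cells/well, complete medium. 24 h drug, 37 C. ATP-based luminescent readout; Hill-fit AC50.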

[19] = Cellular Toxicity (caspase-3) N2a (AID 665);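 note: compound exposure lasted 16 h at 37 °C before readout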
Method in brief: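 Caspase-3/7 activation, measured as increased luminescence from aminoluciferin release, is quantified in mouse N2a cells exposed to compounds for 16 h. Values are normalized to DMSO and 10 uM staurosporine, with AC50 derived by Hill modelling.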

[20] = target: Cytochrome P450 3A4 (Homo sapiens) (UniProt P08684); assay: qHTS Assay for Inhibitors and Substrates of Cytochrome P450 3A4 (AID 884); note: % is set by controls: 0 for no effect and ±100 for the full control effect; nearly all actives have a fitted effect of over 50% in size
Method in brief: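 Luminescent readout of luciferin produced by CYP3A4 (20 nM) dealkylation of Luciferin-PPXE, 25 uM (its KM). NADPH-driven reaction ran 60 min at RT after 10 min compound preincubation; data scaled to 57 uM ketoconazole as 100% inhibition.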

Sequence of Cytochrome P450 3A4 (Homo sapiens) (P08684 whole entry, looked up): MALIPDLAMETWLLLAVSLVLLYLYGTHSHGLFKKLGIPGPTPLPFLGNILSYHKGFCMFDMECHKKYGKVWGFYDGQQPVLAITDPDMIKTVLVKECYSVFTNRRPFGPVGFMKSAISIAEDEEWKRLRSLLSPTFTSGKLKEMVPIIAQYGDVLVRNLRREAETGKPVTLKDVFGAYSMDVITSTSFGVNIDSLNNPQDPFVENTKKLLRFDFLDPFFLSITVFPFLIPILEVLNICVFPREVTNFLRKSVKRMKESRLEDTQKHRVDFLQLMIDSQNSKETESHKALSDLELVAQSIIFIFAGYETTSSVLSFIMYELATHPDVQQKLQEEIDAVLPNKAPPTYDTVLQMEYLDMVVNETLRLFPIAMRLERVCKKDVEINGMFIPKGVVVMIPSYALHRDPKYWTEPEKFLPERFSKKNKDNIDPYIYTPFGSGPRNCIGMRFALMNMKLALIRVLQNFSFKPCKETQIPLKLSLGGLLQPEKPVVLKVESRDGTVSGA

Cc1ccc(S(=O)(=O)NC2CCCCC2)cc1
inactive: caspase-3 activation [1] 0.471% | outcome [2] | caspase-3 activation [3] -0.0757% | caspase-3 activation [4] 2.22% | outcome [5] | Potency [6] | outcome [7] | Potency [8] | outcome [9] | outcome [10] | outcome [11] | outcome [12] | outcome [13] | Potency [14] | Potency [15] | Potency [16] | Potency [17] | Potency [18]

N#Cc1ccccc1
inactive: caspase-3 activation [1] -0.669% | outcome [2] | caspase-3 activation [3] 0.346% | outcome [19] | outcome [5] | Potency [6] | Potency [20] | Potency [8] | outcome [9] | outcome [10] | outcome [11] | outcome [12] | outcome [13] | Potency [14] | Potency [15] | Potency [16] | Potency [17] | Potency [18]

C=CCOC(=O)CCCCCCCC
inactive: caspase-3 activation [1] 0.626% | outcome [2] | caspase-3 activation [3] -0.694% | outcome [19] | outcome [5] | Potency [6] | Potency [20] | Potency [8] | outcome [9] | outcome [11] | outcome [12] | outcome [13] | Potency [15] | Potency [16] | Potency [17]

Cc1c(N)cccc1N
inactive: caspase-3 activation [1] -0.29% | outcome [2] | caspase-3 activation [3] 0.28% | caspase-3 activation [4] 0.0499% | outcome [5] | Potency [6] | Potency [8] | outcome [9] | outcome [10] | outcome [11] | outcome [12] | outcome [13] | Potency [14] | Potency [15] | Potency [16] | Potency [17] | Potency [18]

O=P(O)(OCc1ccccc1)OCc1ccccc1
inactive: caspase-3 activation [1] -0.354% | outcome [2] | caspase-3 activation [3] 1.06% | outcome [19] | outcome [5] | Potency [6] | Potency [20] | Potency [8] | outcome [9] | outcome [10] | outcome [11] | outcome [12] | outcome [13] | Potency [14] | Potency [15] | Potency [16] | Potency [17] | Potency [18]

Cc1cccc(Br)c1
inactive: caspase-3 activation [1] -0.167% | outcome [2] | caspase-3 activation [3] 0.836% | caspase-3 activation [4] -1.49% | outcome [5] | Potency [6] | Potency [20] | Potency [8] | outcome [9] | outcome [11] | outcome [12] | Potency [14] | Potency [15] | Potency [16] | Potency [17] | Potency [18]

CC(=O)c1ccccc1[N+](=O)[O-]
inactive: caspase-3 activation [1] -0.0773% | outcome [2] | caspase-3 activation [3] 0.797% | outcome [19] | outcome [5] | Potency [6] | Potency [20] | Potency [8] | outcome [9] | outcome [10] | outcome [11] | outcome [12] | outcome [13] | Potency [14] | Potency [15] | Potency [16] | Potency [17] | Potency [18]

CC(C)(O)CCC(C)(C)O
inactive: caspase-3 activation [1] -1.06% | outcome [2] | caspase-3 activation [3] 0.513% | outcome [5] | Potency [6] | Potency [20] | Potency [8] | outcome [9] | outcome [10] | outcome [11] | outcome [12] | outcome [13] | Potency [14] | Potency [15] | Potency [16] | Potency [17]

Nc1ccc(Cl)cc1[N+](=O)[O-]
inactive: caspase-3 activation [1] 0.0963% | outcome [2] | caspase-3 activation [3] -0.0414% | caspase-3 activation [4] 1.61% | outcome [5] | Potency [6] | Potency [20] | Potency [8] | outcome [9] | outcome [11] | outcome [12] | outcome [13] | Potency [15] | Potency [16] | Potency [17]

C[C@@H]1O[C@@H](O[C@@H]2[C@@H](O)[C@H](OCCc3ccc(O)c(O)c3)O[C@H](CO[C@@H]3O[C@H](CO)[C@@H](O)[C@H](O)[C@H]3O)[C@H]2OC(=O)/C=C/c2ccc(O)c(O)c2)[C@H](O)[C@H](O)[C@H]1O
inactive: caspase-3 activation [1] -1.14% | outcome [2] | caspase-3 activation [3] -0.514% | outcome [19] | outcome [5] | Potency [6] | outcome [7] | Potency [8] | outcome [9] | outcome [10] | outcome [11] | outcome [12] | outcome [13] | Potency [14] | Potency [15] | Potency [16] | Potency [17] | Potency [18]

CCOCC(=O)O
inactive: caspase-3 activation [1] 1.49% | outcome [2] | caspase-3 activation [3] 0.681% | outcome [19] | outcome [5] | Potency [6] | Potency [20] | Potency [8] | outcome [9] | outcome [10] | outcome [11] | outcome [12] | outcome [13] | Potency [14] | Potency [15] | Potency [16] | Potency [17] | Potency [18]

Cc1ccccc1C(N)=O
inactive: caspase-3 activation [1] 2.19% | outcome [2] | caspase-3 activation [3] 1.38% | outcome [19] | outcome [5] | Potency [6] | Potency [20] | Potency [8] | outcome [9] | outcome [10] | outcome [11] | outcome [12] | outcome [13] | Potency [14] | Potency [15] | Potency [16] | Potency [17] | Potency [18]

CC(CCl)OC(C)CCl (stereo not given)
inactive: caspase-3 activation [1] -0.591% | outcome [2] | caspase-3 activation [3] 0.133% | outcome [19] | outcome [5] | Potency [6] | Potency [20] | Potency [8] | outcome [9] | outcome [10] | outcome [11] | outcome [12] | outcome [13] | Potency [14] | Potency [15] | Potency [16] | Potency [17] | Potency [18]

ClCCl
inactive: caspase-3 activation [1] -1.27% | outcome [2] | caspase-3 activation [3] -0.724% | outcome [5] | Potency [6] | Potency [20] | Potency [8] | outcome [9] | outcome [10] | outcome [11] | outcome [12] | outcome [13] | Potency [14] | Potency [15] | Potency [16] | Potency [17] | Potency [18]

Cc1ccc(C)cc1
inactive: caspase-3 activation [1] -0.809% | outcome [2] | caspase-3 activation [3] 1.14% | outcome [19] | outcome [5] | Potency [6] | Potency [20] | Potency [8] | outcome [9] | outcome [10] | outcome [11] | outcome [12] | outcome [13] | Potency [14] | Potency [15] | Potency [16] | Potency [17] | Potency [18]

O=C(O)c1ccc(Cl)c(Cl)c1
inactive: caspase-3 activation [1] -0.246% | outcome [2] | caspase-3 activation [3] -0.517% | outcome [5] | Potency [6] | Potency [20] | Potency [8] | outcome [9] | outcome [10] | outcome [11] | outcome [12] | outcome [13] | Potency [14] | Potency [15] | Potency [16] | Potency [17] | Potency [18]
